According to the supplement of paper PMC11732987, “Enantioselective OTUD7B fragment discovery through chemoproteomics screening and high-throughput optimisation” (Communications Chemistry, 2025):

Assays:
Test in all cases: log2 ratio of Biotin-Ahx-Ub-VS probe labelling (fragment/DMSO); higher = less target engagement (more negative = stronger competition), active = hit call of the paper (q ≤ 0.05, log2 ratio ≤ -1)
Details in all cases: compound concentration: 200 uM; treatment time: 3 h
USP19 = target: T1, USP19 (UniProt O94966)
T1 sequence (whole entry): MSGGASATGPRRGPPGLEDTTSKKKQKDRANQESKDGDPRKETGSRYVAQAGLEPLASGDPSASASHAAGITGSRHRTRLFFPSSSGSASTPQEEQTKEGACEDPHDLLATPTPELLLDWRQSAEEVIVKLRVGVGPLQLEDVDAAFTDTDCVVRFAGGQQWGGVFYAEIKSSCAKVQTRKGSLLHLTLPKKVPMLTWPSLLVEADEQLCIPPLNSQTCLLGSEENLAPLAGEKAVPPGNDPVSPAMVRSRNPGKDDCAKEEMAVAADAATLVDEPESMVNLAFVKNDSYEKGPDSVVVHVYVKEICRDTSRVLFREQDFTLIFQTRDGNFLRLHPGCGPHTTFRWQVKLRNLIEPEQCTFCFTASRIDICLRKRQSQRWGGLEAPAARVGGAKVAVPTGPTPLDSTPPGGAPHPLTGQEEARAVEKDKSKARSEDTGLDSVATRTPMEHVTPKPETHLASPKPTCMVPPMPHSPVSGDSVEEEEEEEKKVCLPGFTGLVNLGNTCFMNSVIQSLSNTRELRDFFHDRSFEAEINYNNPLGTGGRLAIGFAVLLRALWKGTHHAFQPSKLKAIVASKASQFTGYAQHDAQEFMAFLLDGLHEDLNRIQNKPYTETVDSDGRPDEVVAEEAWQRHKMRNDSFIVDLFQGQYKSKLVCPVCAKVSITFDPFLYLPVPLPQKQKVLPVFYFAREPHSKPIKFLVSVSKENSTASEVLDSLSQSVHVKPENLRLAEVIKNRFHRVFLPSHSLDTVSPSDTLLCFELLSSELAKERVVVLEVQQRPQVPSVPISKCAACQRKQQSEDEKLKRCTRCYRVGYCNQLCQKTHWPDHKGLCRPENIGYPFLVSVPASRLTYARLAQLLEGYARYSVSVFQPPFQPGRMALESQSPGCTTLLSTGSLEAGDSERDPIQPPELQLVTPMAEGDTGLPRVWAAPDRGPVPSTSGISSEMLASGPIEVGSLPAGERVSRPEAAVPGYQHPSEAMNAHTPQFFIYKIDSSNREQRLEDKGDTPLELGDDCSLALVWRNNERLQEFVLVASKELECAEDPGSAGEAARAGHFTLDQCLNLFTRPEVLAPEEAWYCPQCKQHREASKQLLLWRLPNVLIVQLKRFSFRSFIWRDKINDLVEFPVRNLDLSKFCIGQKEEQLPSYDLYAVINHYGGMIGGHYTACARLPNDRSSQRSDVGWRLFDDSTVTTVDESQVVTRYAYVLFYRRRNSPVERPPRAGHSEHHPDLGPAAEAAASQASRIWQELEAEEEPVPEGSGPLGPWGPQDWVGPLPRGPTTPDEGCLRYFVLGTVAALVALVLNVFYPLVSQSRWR
How it was run: (§1)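 Average log2 ratios of fragment over vehicle were obtained by unpaired t-test from global-median-normalised Spectronaut label-free quantities. Proteins with ≥2 unique peptides were included. HEK293T lysate (495 µg per sample) was treated in triplicate with fragment at 200 µM or vehicle for 3 h, then with Biotin-Ahx-Ub-VS at 0.5 µM final for 1 h, and labelled DUBs were NeutrAvidin-enriched and run by diaPASEF LC-MS/MS.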

USP22 = target: T2, USP22 (UniProt Q9UPT9)
T2 sequence (whole entry): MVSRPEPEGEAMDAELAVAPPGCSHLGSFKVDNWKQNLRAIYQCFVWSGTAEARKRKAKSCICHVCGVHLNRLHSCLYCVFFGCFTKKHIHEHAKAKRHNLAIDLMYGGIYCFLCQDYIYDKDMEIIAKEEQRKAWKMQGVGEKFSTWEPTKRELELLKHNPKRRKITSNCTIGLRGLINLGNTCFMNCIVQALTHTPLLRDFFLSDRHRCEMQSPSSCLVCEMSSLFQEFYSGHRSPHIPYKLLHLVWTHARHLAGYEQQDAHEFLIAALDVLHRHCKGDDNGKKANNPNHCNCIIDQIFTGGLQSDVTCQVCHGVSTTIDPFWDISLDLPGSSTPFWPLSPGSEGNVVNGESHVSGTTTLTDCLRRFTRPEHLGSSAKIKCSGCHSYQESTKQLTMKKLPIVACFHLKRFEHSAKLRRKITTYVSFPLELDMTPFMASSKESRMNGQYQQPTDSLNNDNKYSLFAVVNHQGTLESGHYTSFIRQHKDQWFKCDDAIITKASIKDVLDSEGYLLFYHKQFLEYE
How it was run: as §1

USP24 = USP24 (UniProt Q9UPU5)
Sequence of USP24 (Q9UPU5 whole entry): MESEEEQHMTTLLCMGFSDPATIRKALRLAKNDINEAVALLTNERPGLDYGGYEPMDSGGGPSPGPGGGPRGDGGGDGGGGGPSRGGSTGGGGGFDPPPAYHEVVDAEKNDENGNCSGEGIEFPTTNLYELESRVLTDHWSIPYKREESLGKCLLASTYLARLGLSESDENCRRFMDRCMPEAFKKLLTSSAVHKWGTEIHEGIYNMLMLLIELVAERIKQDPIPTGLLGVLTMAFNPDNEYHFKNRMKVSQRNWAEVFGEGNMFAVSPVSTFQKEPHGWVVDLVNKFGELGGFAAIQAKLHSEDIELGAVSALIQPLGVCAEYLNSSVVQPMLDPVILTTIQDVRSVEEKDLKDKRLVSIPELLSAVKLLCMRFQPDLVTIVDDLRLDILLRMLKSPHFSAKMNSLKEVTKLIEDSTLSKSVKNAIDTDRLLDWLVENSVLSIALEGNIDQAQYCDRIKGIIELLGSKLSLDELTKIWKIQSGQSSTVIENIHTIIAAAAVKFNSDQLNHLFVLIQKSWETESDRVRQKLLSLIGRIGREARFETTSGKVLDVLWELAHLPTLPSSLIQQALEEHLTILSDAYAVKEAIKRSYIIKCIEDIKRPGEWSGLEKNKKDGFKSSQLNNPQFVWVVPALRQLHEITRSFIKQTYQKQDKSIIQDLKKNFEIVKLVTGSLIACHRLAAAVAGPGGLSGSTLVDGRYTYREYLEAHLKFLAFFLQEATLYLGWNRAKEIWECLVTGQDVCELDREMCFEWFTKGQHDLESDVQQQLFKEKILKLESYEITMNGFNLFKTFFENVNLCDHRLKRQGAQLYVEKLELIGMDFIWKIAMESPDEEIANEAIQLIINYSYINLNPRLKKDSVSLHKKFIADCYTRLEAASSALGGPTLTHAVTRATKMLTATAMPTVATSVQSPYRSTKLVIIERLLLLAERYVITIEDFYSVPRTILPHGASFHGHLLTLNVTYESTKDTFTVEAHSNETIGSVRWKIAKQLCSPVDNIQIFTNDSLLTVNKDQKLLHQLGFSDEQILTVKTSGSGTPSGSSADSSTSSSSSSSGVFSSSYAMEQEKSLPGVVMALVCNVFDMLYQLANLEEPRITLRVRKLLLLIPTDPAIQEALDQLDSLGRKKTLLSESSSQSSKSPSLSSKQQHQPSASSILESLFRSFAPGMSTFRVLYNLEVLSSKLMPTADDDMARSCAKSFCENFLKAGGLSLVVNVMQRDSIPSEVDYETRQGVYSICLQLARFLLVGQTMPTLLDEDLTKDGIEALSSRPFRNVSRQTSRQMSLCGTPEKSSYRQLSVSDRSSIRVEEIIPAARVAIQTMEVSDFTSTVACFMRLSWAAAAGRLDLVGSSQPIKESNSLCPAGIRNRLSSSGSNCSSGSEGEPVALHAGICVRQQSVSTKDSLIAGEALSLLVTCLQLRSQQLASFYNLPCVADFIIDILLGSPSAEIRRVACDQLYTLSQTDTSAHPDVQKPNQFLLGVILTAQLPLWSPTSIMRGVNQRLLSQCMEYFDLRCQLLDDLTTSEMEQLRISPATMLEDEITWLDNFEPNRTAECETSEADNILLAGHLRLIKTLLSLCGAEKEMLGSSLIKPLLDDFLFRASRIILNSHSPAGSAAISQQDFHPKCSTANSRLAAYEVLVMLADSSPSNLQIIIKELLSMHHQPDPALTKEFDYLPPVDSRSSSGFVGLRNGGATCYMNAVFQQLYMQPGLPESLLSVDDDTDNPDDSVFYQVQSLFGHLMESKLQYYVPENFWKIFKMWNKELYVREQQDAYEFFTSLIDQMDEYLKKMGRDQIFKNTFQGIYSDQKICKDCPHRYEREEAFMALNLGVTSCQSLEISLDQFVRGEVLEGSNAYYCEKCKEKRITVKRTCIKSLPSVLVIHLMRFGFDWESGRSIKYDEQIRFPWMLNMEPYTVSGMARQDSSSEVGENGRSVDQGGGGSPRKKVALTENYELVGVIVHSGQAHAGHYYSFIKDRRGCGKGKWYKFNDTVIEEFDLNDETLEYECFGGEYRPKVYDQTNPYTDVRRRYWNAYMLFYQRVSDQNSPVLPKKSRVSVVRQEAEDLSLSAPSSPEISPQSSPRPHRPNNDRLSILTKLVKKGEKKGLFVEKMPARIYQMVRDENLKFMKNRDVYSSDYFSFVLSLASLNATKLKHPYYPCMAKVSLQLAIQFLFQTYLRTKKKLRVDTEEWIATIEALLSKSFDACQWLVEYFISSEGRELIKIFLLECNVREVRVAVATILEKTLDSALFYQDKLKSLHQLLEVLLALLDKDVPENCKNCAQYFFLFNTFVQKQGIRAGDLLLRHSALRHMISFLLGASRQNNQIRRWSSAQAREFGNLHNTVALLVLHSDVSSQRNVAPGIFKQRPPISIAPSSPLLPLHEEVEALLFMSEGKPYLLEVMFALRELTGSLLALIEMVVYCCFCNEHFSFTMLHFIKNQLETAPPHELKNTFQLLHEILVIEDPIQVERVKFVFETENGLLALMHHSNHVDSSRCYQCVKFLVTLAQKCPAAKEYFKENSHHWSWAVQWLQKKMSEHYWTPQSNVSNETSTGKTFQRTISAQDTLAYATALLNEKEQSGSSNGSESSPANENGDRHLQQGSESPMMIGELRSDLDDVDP
How it was run: as §1

USP25 = target: T3, USP25 (UniProt Q9UHP3)
T3 sequence (whole entry): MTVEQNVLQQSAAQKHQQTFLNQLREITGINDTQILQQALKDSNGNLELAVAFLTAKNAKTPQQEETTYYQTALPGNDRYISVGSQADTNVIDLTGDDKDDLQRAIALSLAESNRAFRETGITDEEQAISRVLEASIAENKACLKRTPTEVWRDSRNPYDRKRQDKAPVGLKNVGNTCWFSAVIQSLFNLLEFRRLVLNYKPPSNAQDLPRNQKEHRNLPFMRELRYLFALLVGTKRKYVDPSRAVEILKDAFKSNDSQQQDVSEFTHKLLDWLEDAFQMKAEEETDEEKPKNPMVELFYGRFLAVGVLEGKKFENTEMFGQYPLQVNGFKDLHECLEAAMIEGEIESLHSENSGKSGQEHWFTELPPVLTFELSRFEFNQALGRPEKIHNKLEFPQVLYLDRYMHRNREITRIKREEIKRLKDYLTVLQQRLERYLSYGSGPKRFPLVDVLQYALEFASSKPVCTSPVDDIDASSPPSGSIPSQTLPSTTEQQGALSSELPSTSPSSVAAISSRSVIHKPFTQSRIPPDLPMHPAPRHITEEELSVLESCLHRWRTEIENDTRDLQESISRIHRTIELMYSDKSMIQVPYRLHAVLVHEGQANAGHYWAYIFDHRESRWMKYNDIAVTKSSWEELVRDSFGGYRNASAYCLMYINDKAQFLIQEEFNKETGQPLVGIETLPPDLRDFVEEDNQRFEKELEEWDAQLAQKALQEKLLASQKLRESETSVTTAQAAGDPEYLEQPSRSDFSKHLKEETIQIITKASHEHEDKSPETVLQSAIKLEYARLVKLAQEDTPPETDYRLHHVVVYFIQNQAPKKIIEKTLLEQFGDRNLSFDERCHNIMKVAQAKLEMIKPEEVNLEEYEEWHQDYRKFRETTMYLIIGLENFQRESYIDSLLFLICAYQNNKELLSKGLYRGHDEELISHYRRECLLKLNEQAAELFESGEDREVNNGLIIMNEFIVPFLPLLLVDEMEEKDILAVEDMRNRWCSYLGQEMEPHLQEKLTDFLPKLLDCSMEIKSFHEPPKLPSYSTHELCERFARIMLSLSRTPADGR
How it was run: as §1

USP28 = target: T4, USP28 (UniProt Q96RU2)
T4 sequence (whole entry): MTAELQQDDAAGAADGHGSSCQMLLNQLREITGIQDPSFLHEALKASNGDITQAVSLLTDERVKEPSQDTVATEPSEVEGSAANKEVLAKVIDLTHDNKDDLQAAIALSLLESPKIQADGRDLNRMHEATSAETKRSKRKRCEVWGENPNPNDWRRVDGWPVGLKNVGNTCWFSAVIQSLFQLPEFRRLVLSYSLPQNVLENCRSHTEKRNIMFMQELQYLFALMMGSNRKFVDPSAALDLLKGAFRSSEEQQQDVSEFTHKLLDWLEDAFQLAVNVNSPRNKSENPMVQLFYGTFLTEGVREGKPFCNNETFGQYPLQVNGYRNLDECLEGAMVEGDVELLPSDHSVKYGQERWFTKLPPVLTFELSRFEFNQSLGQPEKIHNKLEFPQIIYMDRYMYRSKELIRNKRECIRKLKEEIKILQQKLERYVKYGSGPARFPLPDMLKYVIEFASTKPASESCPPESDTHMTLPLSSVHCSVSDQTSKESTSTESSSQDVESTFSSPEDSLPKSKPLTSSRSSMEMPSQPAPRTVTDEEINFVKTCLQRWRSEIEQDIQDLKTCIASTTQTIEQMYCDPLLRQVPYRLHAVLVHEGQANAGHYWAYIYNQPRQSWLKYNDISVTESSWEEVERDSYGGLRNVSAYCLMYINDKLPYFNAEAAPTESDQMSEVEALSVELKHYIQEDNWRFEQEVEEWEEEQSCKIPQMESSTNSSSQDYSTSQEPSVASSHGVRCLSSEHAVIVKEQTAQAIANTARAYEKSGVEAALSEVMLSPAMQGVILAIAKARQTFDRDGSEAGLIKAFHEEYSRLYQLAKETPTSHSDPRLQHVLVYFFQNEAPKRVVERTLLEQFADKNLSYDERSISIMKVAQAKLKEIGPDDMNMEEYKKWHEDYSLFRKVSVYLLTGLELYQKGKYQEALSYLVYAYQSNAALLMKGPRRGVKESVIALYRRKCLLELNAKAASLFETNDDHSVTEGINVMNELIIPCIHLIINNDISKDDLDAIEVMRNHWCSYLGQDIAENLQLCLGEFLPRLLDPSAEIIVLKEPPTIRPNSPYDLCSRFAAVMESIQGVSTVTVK
How it was run: as §1

Measured: log2 ratio of Biotin-Ahx-Ub-VS probe labelling

CC(C)n1nccc1NC(=O)CCl
inactive: USP19 -0.0967 | USP22 0.134 | USP24 -0.207 | USP25 -0.514 | USP28 -0.651
